# FLuc counter: inhibits or activates purified firefly luciferase, miR-21 counter-screen; P08659; purified FLuc, Km substrates, luminescence inhibition; Potency, µM (top dose mostly 57.5 µM), without a hit: at the highest dose activity change, negative = inhibition, most hits filed as inhibitors; 360,000 compounds, 6.9% hits;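 further: plate controls were vehicle for no effect and reference inhibitor for full effect; nearly all actives have a fitted effect of over 55% in size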
# Target sequence (P08659 whole entry, looked up): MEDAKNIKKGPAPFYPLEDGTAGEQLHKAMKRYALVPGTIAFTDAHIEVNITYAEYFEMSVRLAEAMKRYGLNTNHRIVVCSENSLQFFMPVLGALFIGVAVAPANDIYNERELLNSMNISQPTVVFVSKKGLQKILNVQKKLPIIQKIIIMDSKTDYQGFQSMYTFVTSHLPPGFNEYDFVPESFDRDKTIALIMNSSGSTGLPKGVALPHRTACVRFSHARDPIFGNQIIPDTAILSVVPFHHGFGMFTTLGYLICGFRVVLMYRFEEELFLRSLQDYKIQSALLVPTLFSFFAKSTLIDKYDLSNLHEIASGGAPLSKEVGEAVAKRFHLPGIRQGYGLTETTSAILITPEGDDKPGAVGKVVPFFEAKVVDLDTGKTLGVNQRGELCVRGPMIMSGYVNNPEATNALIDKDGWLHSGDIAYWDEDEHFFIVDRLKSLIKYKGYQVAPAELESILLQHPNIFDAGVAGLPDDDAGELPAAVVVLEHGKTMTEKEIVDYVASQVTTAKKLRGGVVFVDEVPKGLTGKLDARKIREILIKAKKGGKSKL
#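 Biochemical qHTS of compounds, final roughly 60 µM downward over six points, against 10 nM purified firefly luciferase using Km concentrations of substrates (10 uM D-luciferin, 10 uM ATP) in Tris acetate pH 7.5 buffer; luminescence output.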
# ELG1 genotoxic: genotoxicity induction in ELG1-luciferase HEK293T cells. 330,000 compounds, 1.3% hits. HEK293T ELG1-luciferase reporter, luminescence, 16 h. Potency, µM (titrated, usually from 46 µM), without a hit: top-dose activity change, positive = activation, most hits filed as activators. AID 504466; further: % of control where 0% means no effect; nearly all actives have a fitted effect of over 60% in size
#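 Cells (2,000/well) expressing the ELG1-luciferase fusion are dosed by pin tool and kept 16 hr at 37 °C, 5% CO2. Signal comes from ONE-Glo luciferase reagent after 30 min at room temperature.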
# SMN2 splice up: enhancers of SMN2 splice variant expression; HEK293 SMN2-luciferase splicing reporter, luminescence, 30-36 h; Potency, µM (top dose mostly 46.1 µM), inactives show at the top dose activity change, positive = activation, actives largely listed as activators; 210,000 compounds, 2.8% hits; AID 1458; further: % of control where 0% means no effect; nearly all actives have a fitted effect of over 55% in size
#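 qHTS luciferase splicing reporter: luminescence rises when SMN2 exon 7 is included in transfected HEK293 cells. Compound exposure lasted 30-36 h at 37C, with 4.5 mM final sodium butyrate as control, followed by a ONE-Glo read.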
# Rab9 promoter act: Rab9 promoter activation | AID 485297 | Huh7 Rab9 promoter-luciferase reporter, luminescence, 24 h | Potency, µM (titrated, usually from 9.22 µM), inactives show at the highest dose activation, negative = inhibition, usual class: activators | 320,000 compounds, 2.8% hits; further: % of control where 0% means no effect; nearly all actives have a fitted effect of over 60% in size
#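 Huh7 cells stably carrying a Rab9 promoter-luciferase reporter, 1500 cells per well in OP-MEM I with 10% FBS, treated with compound 24 hours at 37C. Luciferase activity read by luminescence after 10 minutes with Amplite reagent.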
# NPC1 prom act: activators of NPC1 promoter | Huh7 NPC1 promoter luciferase reporter, 24 h | Potency, µM (highest dose often 9.22 µM), for inactives: at the top dose activation, actives largely listed as activators | 320,000 compounds, 2.4% hits; further: % of control where 0% means no effect; nearly all actives have a fitted effect of over 60% in size
#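 Stably transfected Huh7 (NPC1 promoter→luciferase), 1500 cells/well in Opti-MEM + 10% FBS, 2 h settle, then compound 24 h at 37 °C. Luminescence after 10 min with Amplite reagent.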
# The depositor's hits bear a star; ? = inconclusive; . = no result shown; [ ] = another dose, or the depositor's remark. An excerpt weighted towards active compounds, which were near 7.5% of everything screened. The call rests on the fitted dose curve; in most records, active means well fitted curve in the direction sought with a large enough effect; inconclusive means small, poorly fitted or top-dose-only effect, or another doubt; inactive means no such curve, though single readings can be large; an effect the other way counts as inactive or inconclusive. Potency means the concentration at half of the fitted maximal effect.
SMILES,FLuc counter,ELG1 genotoxic,SMN2 splice up,Rab9 promoter act,NPC1 prom act
Clc1ccc(CN2CCC(CNc3ncnc4onc(-c5ccc(Cl)cc5)c34)CC2)cc1,1%,.,-24%,.,.
Cc1nnc(N2CCCCC2)c2ccccc12,3%,1%,?,1%,-1%
COc1ccc(Nc2nc(-c3ccccc3F)nc3ccccc23)cc1OC,27µM*,-10%,.,0%,-4%
Oc1ccc(Br)cc1/C=N/N1CCN(Cc2ccccc2)CC1,?,3%,-18%,3%,15%
Nc1[nH]c(=S)[nH]c(=O)c1N=Nc1c(Br)cc(S(N)(=O)=O)cc1Br,.,.,-3%[9.22 µM],.,.
CC(Sc1nnc2ccccn12)C(N)=O (configuration not stated),-2%,8%,2%,-6%,-3%
CCN(CC)C(=O)CSc1ncnc2sc(-c3ccccc3)cc12,11µM*,?,-10%,2.8µM*,?
COc1ccc(-c2csc(NC(=O)c3ccccc3C(=O)O)n2)cc1,15µM*,0%,-51%,-2%,-4%
COCCNC(=O)CSc1nc(N)c(NC(=O)c2ccccc2F)c(=O)[nH]1,0%,-2%,12%,-3%,-1%
CCC(=O)NCCc1sc2nc(-c3ccc(OC)cc3)nn2c1C,19µM*,.,.,.,.
Cc1cc(C)n2nc(Sc3ncccc3[N+](=O)[O-])nc2n1,-1%,-3%,.,14%,-1%
C=CCN=c1scc(C)n1/N=C/c1ccc(O)c(O)c1,27µM*,?,16µM*,1%,-3%
COc1ccc(NC(=O)N2CCCCCC2)cc1,?,?,20%,14%,16%
COc1cc(/C=N/NC(=O)c2cccc(NC(=O)c3ccccc3C)c2)ccc1O,19µM*,-10%,.,-1%,12%
O=C(NCC1CCCO1)c1csc(Nc2cccc3ccccc23)n1 (configuration not stated),21µM*,?,.,-28%,-30%
COc1cccc(/C=N/n2c(C)nc3ccccc32)c1OC,?,-3%,-48%,-3%,0%
CCOc1ccc(/C=N/NC(=O)c2[nH]c3ccc(C)cc3c2C)cc1,11µM*,-2%,.,4%,-3%
COc1c(Cl)cc(C(=O)Nc2cccc(-c3nc4ccccc4[nH]3)c2)cc1Cl,?,.,-10%,.,.
Cc1ccc(NC2c3ncccc3C(=O)N2c2ccccc2C)cc1C (configuration not stated),24µM*,1%,-3%,-4%,5%
COc1ccc(/C=N/NC(=O)c2ccccc2NC(=O)c2ccco2)c(OC)c1,5.4µM*,2%,.,1%,5%
CC(=O)Cc1nsc(NC(=O)c2oc(-c3ccccc3Cl)cc2C)n1,?,-1%,5%,4%,-1%
O=C(N/N=C\c1ccc(F)cc1)c1csnn1,24µM*,?,6%,22%,24%
O=C(CCCN1C(=O)/C(=C\c2ccccc2)SC1=S)Nc1cccc(C(=O)O)c1,?,0%,.,3%,2%
Cc1ccc(-c2cc(C(=O)NCC(c3ccccc3)N(C)C)c3ccccc3n2)o1 (configuration not stated),.,2%,.,.,.
Oc1ccc(-c2csc(Nc3ncccn3)n2)cc1,3µM*,4.6µM*,25µM*,0.56µM*,2µM*
SMILES,FLuc counter,ELG1 genotoxic,SMN2 splice up,Rab9 promoter act,NPC1 prom act
O=C(Nc1ccc(Cl)cn1)c1ccc2ccccc2n1,1.5µM*,?,20µM*,?,?
CCc1ccccc1NC(=O)CNC(=O)c1cc(C2CC2)nn1-c1ccccc1,.,-2%,.,-10%,6%
COc1ccc(NC(=O)COC(=O)Cc2ccc(-c3ccccc3)cc2)c(OC)c1,13µM*,1%,4%,1%,-6%
CCOC(=O)c1sc2nc3c(cc2c1N)COC(C(C)C)C3 (configuration not stated),0.12µM*,0.13µM*,-84%,?,0.79µM*
O=C(Nc1ccc(N2CCCC2)cc1)C(c1ccccc1)c1ccccc1,3%,3%,-13%,-4%,-2%
COc1ccc(CNC(=O)COC(=O)CCn2c(C)csc2=O)cc1OC,-1%,0%,.,1%,0%
CCC(O)c1cc2c(cc1NC(=O)c1ccc(C)cc1)OCCO2 (configuration not stated),?,10%,-4%,2%,17%
CC(=O)Oc1ccc2occ(-c3ccccc3)c2c1,19µM*,-4%,.,-2%,?
COc1ccc(-c2c(NC(=O)c3ccco3)oc3c(C)cccc3c2=O)cc1OC,5%,-8%,.,-1%,-2%
CC(=O)c1sc2nc(C)cc(C)c2c1N,-15%,-2%,?,1%,0%
O=C(O)c1cccc(NC(=O)c2ccc3c(c2)C(=O)N(c2cccc([N+](=O)[O-])c2)C3=O)c1,3.8µM*,0%,.,-1%,2%
O=C(COc1ccc(Cl)cc1)Nc1ccccc1Cl,17µM*,?,.,-4%,16%
COCCCNC(=O)c1cccn2c(=O)c3cc4ccccc4cc3nc12,15µM*,11%,-33%,19%,27%
COc1cc(NC(=O)c2ccc(C)cc2)c(OC)cc1NC(=O)CN1CCCCC1,19µM*,-5%,-1%,21%,23%
CCOc1cc(CN2CCC(n3nccc3NC(=O)C3CC3)CC2)ccc1O,-1%,-2%,.,-7%,4%
COc1ccc(NC(=S)c2ccccc2)cc1,11µM*,?,14µM*,?,?
COC(=O)c1ccc(NC(=O)c2ccc(NS(=O)(=O)c3cccc4cccnc34)cc2)cc1,17µM*,4%,.,1%[1.84 µM],1%
COc1cccc(C(=O)N/N=C/c2cn[nH]c2-c2ccc(OC)cc2OC)c1,15µM*,-2%,5%,-2%,-2%
Cc1cc(C)nc(NC(=S)Nc2cccc(F)c2)c1,?,3%,.,25%,4%
O=C(OCC(=O)N1CCN(C(=O)c2ccco2)CC1)c1cc(-c2ccco2)nc2ccccc12,15µM*,-2%,-7%,-10%,-5%
CCn1c(=O)c2cc(C(=O)NCCc3cc(OC)ccc3OC)sc2c2ccccc21,-10%,.,-1%,.,.
CCN(CC)c1ccc(N=Cc2ccc(N(CC)CC)cc2O)cc1,-11%,-16%,24%,-2%,6%
O=C(NCc1ccccc1)c1cc2ccccc2oc1=O,15µM*,?,.,-2%,19%
COc1cccc(NC(=O)CN(C)C(=O)c2sc3cc(Cl)ccc3c2Cl)c1,4%,-3%,.,0%,-2%
CCN(CC)c1ccc(CN(C(=O)c2cccs2)C2CCS(=O)(=O)C2)cc1 (configuration not stated),-1%,2%,.,-3%,-5%
Cn1c(=O)cc(OCC(=O)NCCCN2CCN(Cc3ccccc3)CC2)c2ccccc21,2%,18µM*,?,0%,0%
O=C(Nc1ccc(SC(F)F)cc1)c1ccccc1F,13µM*,?,18µM*,1.8µM*,2.5µM*
CCOc1ccc(-c2cn3ccccc3n2)cc1[N+](=O)[O-],2.7µM*,?,7.9µM*,2.2µM*,3.5µM*

# Screening data as filed in PubChem.
